# Screening data deposited in PubChem BioAssay by National Center for Advancing Translational Sciences (NCATS).
# Rows were chosen to be rich in hits. Some 3.2% of all compounds tested hit in one or more screens of this group.
# RE007 growth inh: qHTS Assay for Inhibitors of the HIV-1 protein Vpr | S. pombe RE007 Vpr strain, BacTiter-Glo ATP luminescence, 24 h | Potency, µM (highest dose often 92.2 µM), for the others: top-dose activity change, negative = less growth, hits mostly inhibitors | actives 0.21% (n = 360,000) | AID 651644, 2012; active = well fitted falling curve with a large enough effect; inconclusive = small, poorly fitted or top-dose-only effect; inactive = no such curve, though single readings can be large or run the other way; note: nearly all actives have a fitted effect of over 50% in size
#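 Fission yeast strain RE007, carrying one chromosomally integrated HIV-1 vpr copy, was seeded at OD 0.01 in PMG+AL medium with 23 nL pinned compound. After 24 h at 30 °C and 99% humidity, viability was read by BacTiter-Glo luminescence.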
# AMA1 RON2 block: qHTS for Inhibitors of AMA1-RON; Towards Development of Antimalarial Drug Lead: Primary Screen | Plasmodium falciparum AMA1 (3D7) - RON2 peptide interaction | AlphaScreen AMA1-biotinylated RON2 peptide binding | Potency, µM (highest dose often 58.2 µM), for inactives: at the top dose activity change, negative = inhibition, hits mostly inhibitors | actives 0.2% (n = 360,000);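 note: 0% = vehicle wells and -100% = peptide control; nearly all actives have a fitted effect of over 45% in size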
#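 AMA1 (3D7) with his tag at 25 nM final met compounds first, then biotinylated RON2 peptide at 25 nM; detection used donor plus acceptor beads, 10 µg/mL apiece, read by AlphaScreen after 30 min at room temperature.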
# AmpC inh no detg: qHTS Inhibitors of AmpC Beta-Lactamase (assay without detergent); actives 0.52% (n = 330,000); Potency, µM (titrated, usually from 57.1 µM), for the others: at the highest dose activity change, negative = inhibition, hits mostly inhibitors; AmpC nitrocefin hydrolysis, absorbance 480 nm, 0.0001% Triton; P00811; AID 485341, 2010;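 note: plate controls were no compound for no effect and no enzyme for full effect; nearly all actives have a fitted effect of over 20% in size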
# Target sequence (P00811 whole entry, looked up): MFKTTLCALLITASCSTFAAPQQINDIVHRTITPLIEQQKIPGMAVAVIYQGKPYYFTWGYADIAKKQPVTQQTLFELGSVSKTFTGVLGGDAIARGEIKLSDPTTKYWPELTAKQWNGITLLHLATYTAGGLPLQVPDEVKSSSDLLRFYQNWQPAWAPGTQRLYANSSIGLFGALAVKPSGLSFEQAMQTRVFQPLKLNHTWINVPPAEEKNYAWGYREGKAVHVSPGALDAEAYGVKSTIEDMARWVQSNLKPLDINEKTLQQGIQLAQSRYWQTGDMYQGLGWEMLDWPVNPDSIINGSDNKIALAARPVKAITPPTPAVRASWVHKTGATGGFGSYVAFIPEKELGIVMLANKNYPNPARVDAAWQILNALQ
#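 AmpC (5.3 nM in the dispensed reagent) in 20 mM phosphate pH 7.0 with 0.01% (detergent screen) or 0.0001% Triton X-100 was preincubated with compounds for 15 min at room temperature. Nitrocefin was then added from an 800 uM solution, and hydrolysis was followed at 480 nm.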
# Sm TGR block: qHTS Assay for the Inhibitors of Schistosoma Mansoni Peroxiredoxins; actives 3% (n = 360,000); Potency, µM (series often up to 114 µM), for the others: top-dose activity change, negative = inhibition, usual class: inhibitors; purified TGR, DTNB reduction, TNB absorbance 405 nm; note: nearly all actives have a fitted effect of over 60% in size
#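 Kinetic colorimetric format: TGR-catalysed, NADPH-driven DTNB reduction monitored via TNB absorbance. Enzyme dispensed at 20 nM; compound exposure 15 min at room temperature before reaction start.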
# AmpC detergent: qHTS Inhibitors of AmpC Beta-Lactamase (assay with detergent); Potency, µM (highest dose often 114 µM), for the others: top-dose activity change, negative = inhibition, actives largely listed as inhibitors; P00811; AmpC hydrolysis of nitrocefin, absorbance 480 nm, 0.01% Triton; actives 0.041% (n = 370,000); AID 485294, 2010;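 note: 0% = no-compound wells and -100% = no-enzyme wells; nearly all actives have a fitted effect of over 25% in size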
#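 20 mM phosphate pH 7.0 + 0.01% (detergent screen) or 0.0001% Triton X-100; 5.3 nM AmpC reagent; cpd preinc 15 min RT; nitrocefin (800 uM stock) to start; A480 q20 s × 4 min; Activity was normalised to no-enzyme and no-compound control wells.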
# * = called active by the depositor; ? = inconclusive; . = no result given; [ ] = another dose, or the depositor's remark. Unless noted, calls come from the whole dose curve; as a rule, active = well fitted curve in the direction sought with a large enough effect; inconclusive = small, poorly fitted or top-dose-only effect, or another doubt; inactive = no such curve, though single readings can be large; an effect the other way counts as inactive or inconclusive. Unless noted, % is set by controls: 0 for no effect and ±100 for the full control effect; potency is the fitted concentration of half-maximal effect.
SMILES,RE007 growth inh,AMA1 RON2 block,AmpC inh no detg,Sm TGR block,AmpC detergent
CCn1c(CN2CCC(C)CC2)nc2cc(NC(=O)COc3ccc(Cl)c(C)c3)ccc21,.,.,.,-16%,26%
O=C(/C=C/c1ccc(-c2ccccc2[N+](=O)[O-])o1)c1ccccc1,-4%,-9%[11.6 µM],4%,?,-3%
CN1c2ccc([N+](=O)[O-])cc2CC2(C(=O)NC(=O)N(c3ccccc3)C2=O)C1c1ccccc1 (stereo not given),3%,11%,-16%,1%,-14%
Cc1ccc(CN2CCN(Cc3nc4ccccc4nc3C)CC2CCO)cc1 (stereo not given),-12%,-2%,80%,32µM*,-2%
CCCNC(=O)N1[C@H](c2cccs2)[C@@H](C)C(=O)[C@@H](C)[C@@H]1c1cccs1,.,.,.,8%,16%
O=C(CCl)N1CCN(S(=O)(=O)c2ccc3c(c2)CCC3)CC1,9%,-5%,-9%,5µM*,-7%
Nc1ccc(N(CCO)CCO)cc1,-11%,-23%,-13%,7.1µM*,6%
CCOc1ccccc1NC(=O)CN1C(=O)C2(SCC(=O)N2c2ccc(C)cc2)c2ccccc21 (stereo not given),.,.,.,-2%,4%
CN(Cc1ccncn1)C(=O)CC1C(=O)NCCN1Cc1cccc(Oc2ccccc2)c1 (stereo not given),8%,33%,52%,45µM*,9%
O=C(Nc1ccc(Cl)cc1C(=O)Nc1ccncc1)c1ccco1,-11%,2%,-1%,40µM*,0%
COc1cccc(CNC(=O)C2CCN(Cc3cc4ccccc4n3Cc3ccccc3)CC2)c1OC,.,.,.,5%,10%
CCOC(=O)C(=CNNc1ccccc1)C(=O)OCC,8%,?,1%,2.2µM*,6%
Cc1ccc(Cl)cc1NC(=O)CCCn1c(=O)c2cccn2c2ccccc21,.,.,.,?,-2%
Cc1ccc(C2/C(=C(\O)c3ccc4c(c3)OCCO4)C(=O)C(=O)N2CCCN(C)C)o1 (stereo not given),.,.,-2%,-32%,0%
CC(C)(C)c1cc(/C=C2\NC(=O)NC2=O)cc(C(C)(C)C)c1O,-2%,-1%,-21%,1.1µM*,?
O=C1/C(=C/C=C/c2ccco2)SC(=S)N1NS(=O)(=O)c1ccccc1,-12%,?,-52%,1.8µM*,?
Cc1cc(C)c(NC(=O)Cn2c(=O)n(CCC(=O)N3CCc4ccccc4C3)c(=O)c3ccccc32)c(C)c1,.,.,.,8%,17%
COc1ccc(-n2ccn(CC(=O)NCCc3ccccc3)c(=O)c2=O)cc1OC,.,.,.,22%,19%
C=CSc1sc(Cl)c(N2CCOCC2)c1[N+](=O)[O-],8%,?,-15%,.,4%
O=C(NC1CCCC1)c1ccc2nc(-c3ccco3)c(-c3ccco3)nc2c1,-13%,-10%,-28%,3.2µM*,2%
O=C(Nc1cccs1)N1CCN(c2ncccn2)CC1,1%,-3%,-13%,18µM*,-6%
O=C(O)Cc1sc(-c2cccnc2)nc1-c1ccc(Br)cc1,-6%,16%,-28%,22µM*,?
CC1CN(c2ccc(Cl)cc2)c2nc3c(c(=O)[nH]c(=O)n3C)n2C1 (stereo not given),2%,1%,-12%,-2%,-7%
C[C@H]1c2cccc(O)c2C(O)=C2C(=O)C3(O)C(O)=C(C(N)=O)C(=O)[C@@H](N(C)C)[C@@H]3[C@@H](O)[C@@H]21 (stereo not given in full),10%,?,-13%,?,?
Cc1cc(-n2c(C)nc3ccccc3c2=O)ccc1NC(=O)c1ccc([N+](=O)[O-])cc1,.,.,.,0%,3%
SMILES,RE007 growth inh,AMA1 RON2 block,AmpC inh no detg,Sm TGR block,AmpC detergent
N#Cc1c(-c2c(Cl)cccc2Cl)noc1/C=C/Nc1ccc(C(=O)O)cc1,0%,14%,18µM*,-34%,2%
COc1ccc(-c2csc3ncnc(N4CCN(S(=O)(=O)c5ccc(C(C)=O)cc5)CC4)c23)cc1,10%,-5%,32µM*,4%,?
COc1cccc(C2CC(=O)Nc3c2c(=O)[nH]c2nc4ccccc4n32)c1 (stereo not given),.,.,.,0%,0%
O=C1/C(=C/c2ccc(O)c(O)c2)SC(=S)N1Nc1ccccc1,3%,?,25µM*,-25%,2%
Cc1ccccc1N1C(=O)NC(=O)/C(=C/c2ccc(N3CCOCC3)o2)C1=O,5%,-26%,-35%,22µM*,1%
COc1ccc(-c2nnc(SCC(=O)NCCc3ccc(OC)c(OC)c3)nc2-c2ccc(OC)cc2)cc1,.,.,.,-4%,-4%
O=S(=O)(NCCS(=O)(=O)N1CCN(c2cccc(Cl)c2)CC1)c1ccc(F)cc1,.,.,.,5%,27%
N/C(Cc1ccc(Cl)cc1Cl)=N\OC(=O)Cc1cccs1,-21%,171%,-23%,-11%,-7%
COc1ccc2c(c1)CC(NC(=O)Nc1c(C)cc(C)cc1C)CO2 (stereo not given),.,.,.,4%,27%
Cc1[nH]c2ccc(C(=O)N3CCN(c4cccc(Cl)c4)CC3)cc2c1C,22%,-3%,-9%,7%,3%
Cc1ccc2c(=O)c(C(=O)c3ccccc3)cn(CC(=O)Nc3ccc4c(c3)OCCO4)c2n1,.,.,.,0%,16%
COc1cccc(NC(=O)Cn2cc(C(=O)C3CCCCC3)c3ccccc32)c1,.,.,.,3%,25%
COc1ccc(-c2nc3sc(CCNC(=O)Cc4ccccc4)c(C)n3n2)cc1,.,.,.,-8%,-3%
Cc1cc(C)c(C(=O)N2CCCC(CNS(=O)(=O)c3cccs3)C2)o1 (stereo not given),2%,5%,-1%,-3%,-4%
CCCc1nc2sc3c(SCC(=O)NCc4ccco4)ncnc3c2c2c1CCC2,4%,-26%,40%,16µM*,?
CC1(C)S[C@@H]2[C@H](NC(=O)COc3ccccc3)C(=O)N2C1C(=O)OCc1cc2ccccc2n1S(=O)(=O)c1ccccc1 (stereo not given in full),.,.,8.9µM*,-14%,?
COc1ccc(OCC(=O)Nc2nc(-c3ccc(Br)cc3)ns2)cc1,.,.,.,8%,9%
Cc1ccc2nc(SCC(=O)NCc3ccco3)c(C)cc2c1,5%,15%,-22%,40µM*,5%
CN(Cc1cnccn1)C(=O)CC1C(=O)NCCN1CC(c1ccccc1)c1ccccc1 (stereo not given),-15%,16%,83%,45µM*,5%
COC(=O)c1ccc(CN2CCN(Cc3ccc(C(=O)OC)o3)CC2)o1,3%,2%,-6%,35µM*,-7%
COc1cccc(-c2nc(CS(=O)CC(=O)NC3CCCC3)c(C)o2)c1 (stereo not given),-3%,9%,-21%,?,?
COC(=O)CSc1ncnc2c1sc1nc(-c3ccco3)c3c(c12)CC(C)(C)OC3,.,.,-30%,4µM*,?
